According to PubChem BioAssay AID1159580 (chemical genetic matrix, 2015):
Values joined by “and” are separate entries in the source; they are usually repeats but may differ in a detail not shown here. Equal values may be shown once. Hit rate of the full screen: of about 5,500 compounds, about 2,000 (36%) were called active. Roughly 18% stayed inconclusive and do not appear here. Cut-off read from the data, not from the text of the source: active = normalized growth mostly below about 0.91 (no sharp cut-off); inconclusive = no clear call, values can overlap the other calls; inactive = mostly above about 0.92. The list shows a part of the results.

Experiment: chemical genetic growth profiling, strain panel (AID 1159580);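 note: tested at 20 µM; growth read once vehicle control cultures reached saturation at 30 °C; 1 = growth at the plate median or of vehicle wells; lower values mean less growth of the strain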
Settings: S. cerevisiae deletion strains, growth OD

Measured: normalized growth

COc1cc(C)c(C(=O)Oc2cc(C)c(C(=O)O)c(O)c2C)c(OC)c1C
inactive: locus YAL021C, strain ccr4, active compounds read low 1.01 | locus YAL026C, strain drs2, active compounds read low 0.965 | locus YAL030W, strain snc1, active compounds read low 0.994 | locus YBL061C, strain skt5, active compounds read low 0.987 | locus YBR009C, strain hhf1, active compounds read low 0.91 | locus YBR021W, strain FUR4, active compounds read low 0.995 | locus YBR023C, strain chs3, active compounds read low 0.983 | locus YBR171W, strain sec66, active compounds read low 0.969 | locus YBR229C, strain ROT2, active compounds read low 0.993 | locus YBR231C, strain swc5, active compounds read low 0.98 | locus YBR279W, strain paf1, active compounds read low 0.995 | locus YCL011C, strain gbp2, active compounds read low 0.968 | locus YCL016C, strain dcc1, active compounds read low 0.986 | locus YCL029C, strain bik1, active compounds read low 1.02 | locus YCL061C, strain MRC1, active compounds read low 0.974 | locus YCL069W, strain vba3, active compounds read low 0.976 | locus YCR088W, strain abp1, active compounds read low 0.994 | locus YDL005C, strain med2, active compounds read low 0.992 | locus YDL035C, strain GPR1, active compounds read low 0.991 | locus YDL040C, strain nat1, active compounds read low 0.974 | locus YDL074C, strain BRE1, active compounds read low 0.982 | locus YDL101C, strain DUN1, active compounds read low 1.02 | locus YDL134C, strain PPH21, active compounds read low 1.02 | locus YDL185W, strain tfp1, active compounds read low 1.02 | locus YDL192W, strain arf1, active compounds read low 1 | locus YDR001C, strain nth1, active compounds read low 0.972 | locus YDR069C, strain doa4, active compounds read low 0.993 | locus YDR101C, strain arx1, active compounds read low 1.01 | locus YDR137W, strain rgp1, active compounds read low 0.906 | locus YDR159W, strain sac3, active compounds read low 0.89 | locus YDR162C, strain NBP2, active compounds read low 0.98 | locus YDR195W, strain ref2 0.966 | locus YDR297W, strain sur2, active compounds read low 0.988 | locus YDR318W, strain mcm21, active compounds read low 1 | locus YDR334W, strain swr1, active compounds read low 1 | locus YDR335W, strain msn5, active compounds read low 0.993 | locus YDR388W, active compounds read low 1.01 | locus YDR502C, strain sam2, active compounds read low 1 | locus YEL003W, strain gim4, active compounds read low 0.968 | locus YEL037C, strain rad23, active compounds read low 0.982 | locus YEL061C, strain CIN8 (second series), active compounds read low 0.982 | locus YEL061C, strain CIN8, active compounds read low 1 | locus YER015W, strain faa2, active compounds read low 0.99 | locus YER016W, strain bim1, active compounds read low 0.984 | locus YER110C, active compounds read low 1.02 | locus YER111C, strain swi4, active compounds read low 0.97 | locus YER155C, strain BEM2, active compounds read low 1 | locus YER167W, strain BCK2, active compounds read low 0.999 | locus YFR010W, strain ubp6, active compounds read low 0.991 | locus YGL078C, strain dbp3, active compounds read low 0.986 | locus YGL086W, strain mad1, active compounds read low 1.02 | locus YGL167C, strain pmr1, active compounds read low 0.964 | locus YGL173C, strain kem1, active compounds read low 0.975 | locus YGL227W, strain vid30, active compounds read low 0.969 | locus YGL240W, strain doc1, active compounds read low 0.941 | locus YGL248W, strain PDE1, active compounds read low 1.01 | locus YGL253W, strain hxk2, active compounds read low 0.949 | locus YGR078C, strain PAC10, active compounds read low 0.992 | locus YGR135W, strain pre9, active compounds read low 1 | locus YGR252W, strain gcn5, active compounds read low 0.905 | locus YHR013C, strain ard1, active compounds read low 0.887 | locus YHR027C, strain rpn1, active compounds read low 1 | locus YHR030C, strain SLT2, active compounds read low 1.02 and 0.932 | locus YHR079C, strain IRE1 (second series), active compounds read low 1.02 | locus YHR094C, strain hxt1, active compounds read low 1.01 | locus YHR129C, strain ARP1, active compounds read low 1.01 | locus YHR142W, strain chs7, active compounds read low 0.994 | locus YHR200W, strain rpn10, active compounds read low 1 | locus YIL066C, strain RNR3, active compounds read low 1 | locus YIL073C, strain SPO22, active compounds read low 1.06 | locus YIL125W, strain kgd1, active compounds read low 0.996 | locus YIR030C, strain dcg1, active compounds read low 1.01 | locus YJL092W, strain hpr5, active compounds read low 0.983 | locus YJL095W, strain BCK1 (second series), active compounds read low 0.988 | locus YJL095W, strain BCK1, active compounds read low 0.998 and 0.884 | locus YJL115W, strain asf1, active compounds read low 0.991 | locus YJL134W, strain LCB3, active compounds read low 1.01 | locus YJL154C, strain vps35, active compounds read low 0.979 | locus YJL164C, strain tpk1, active compounds read low 0.993 | locus YJL166W, strain qcr8, active compounds read low 0.953 | locus YJL168C, strain set2, active compounds read low 1 | locus YJL187C, strain SWE1 (second series), active compounds read low 1.03 | locus YJL187C, strain SWE1, active compounds read low 0.993 | locus YJR043C, strain POL32, active compounds read low 0.998 | locus YJR066W, strain TOR1, active compounds read low 0.975 | locus YJR075W, strain HOC1, active compounds read low 1.01 | locus YKL009W, strain mrt4, active compounds read low 0.992 | locus YKL068W, active compounds read low 1 | locus YKL085W, strain MDH1 (second series), active compounds read low 0.995 | locus YKL085W, strain MDH1, active compounds read low 0.995 | locus YKL160W, strain elf1, active compounds read low 0.991 | locus YKL190W, strain CNB1, active compounds read low 1.01 | locus YKR001C, strain vps1, active compounds read low 0.956 | locus YKR026C, strain gcn3, active compounds read low 0.979 | locus YKR091W, strain srl3, active compounds read low 0.981 | locus YLL001W, strain dnm1, active compounds read low 1 | locus YLL026W, active compounds read low 0.968 | locus YLL041C, strain sdh2, active compounds read low 0.982 | locus YLR027C, strain aat2, active compounds read low 0.991 | locus YLR039C, strain RIC1, active compounds read low 1.03 | locus YLR058C, strain SHM2, active compounds read low 1.01 | locus YLR102C, strain apc9, active compounds read low 1.02 | locus YLR221C, strain rsa3, active compounds read low 1.01 | locus YLR258W, strain gsy2, active compounds read low 0.947 | locus YLR262C, strain YPT6 (second series), active compounds read low 0.943 | locus YLR262C, strain YPT6, active compounds read low 1.03 | locus YLR268W, strain sec22, active compounds read low 1.03 | locus YLR330W, strain CHS5, active compounds read low 1.01 | locus YLR342W, strain FKS1 (second series), active compounds read low 0.985 | locus YLR342W, strain FKS1, active compounds read low 0.978 | locus YLR357W, strain rsc2, active compounds read low 0.94 | locus YLR370C, strain arc18, active compounds read low 0.999 | locus YLR371W, strain rom2, active compounds read low 1.02 | locus YLR384C, strain iki3, active compounds read low 0.992 | locus YLR418C, strain cdc73, active compounds read low 0.859 | locus YML016C, strain PPZ1, active compounds read low 1.01 | locus YML032C, strain rad52, active compounds read low 0.985 | locus YML120C, strain ndi1, active compounds read low 0.971 | locus YML124C, strain tub3, active compounds read low 1.01 | locus YMR058W, strain fet3, active compounds read low 0.984 | locus YMR078C, strain ctf18, active compounds read low 1 | locus YMR125W, strain sto1, active compounds read low 0.912 | locus YMR129W, active compounds read low 0.97 | locus YMR223W, strain ubp8, active compounds read low 0.994 | locus YMR231W, strain pep5, active compounds read low 0.988 | locus YMR307W, strain GAS1, active compounds read low 0.978 | locus YNL067W, strain RPL9B, active compounds read low 1.04 | locus YNL128W, strain TEP1, active compounds read low 1.03 | locus YNL153C, strain GIM3, active compounds read low 1.01 | locus YNL183C, strain NPR1, active compounds read low 0.955 | locus YNL209W, strain ssb2, active compounds read low 1 | locus YNL233W, strain BNI4, active compounds read low 1 | locus YNL248C, strain rpa49, active compounds read low 1.01 | locus YNL250W, strain rad50, active compounds read low 1.03 | locus YNL271C, strain bni1, active compounds read low 1.01 | locus YNL298W, strain CLA4, active compounds read low 0.934 | locus YNL307C, strain MCK1, active compounds read low 1 | locus YNL322C, strain KRE1 (second series), active compounds read low 0.996 | locus YNL322C, strain KRE1, active compounds read low 1 | locus YNR049C, strain mso1, active compounds read low 0.978 | locus YNR052C, strain pop2, active compounds read low 1 | locus YOL012C, strain htz1 1.06 | locus YOL147C, strain pex11, active compounds read low 1.01 | locus YOR001W, strain rrp6, active compounds read low 0.989 | locus YOR061W, strain CKA2, active compounds read low 1.01 | locus YOR069W, strain VPS5, active compounds read low 1.02 | locus YOR070C, strain gyp1, active compounds read low 0.983 | locus YOR080W, strain dia2, active compounds read low 0.997 | locus YOR083W, strain WHI5, active compounds read low 1.03 | locus YOR106W, strain vam3, active compounds read low 1 | locus YOR136W, strain idh2, active compounds read low 1.02 | locus YOR144C, strain elg1, active compounds read low 1.01 | locus YOR184W, strain ser1, active compounds read low 0.986 | locus YOR265W, strain rbl2, active compounds read low 0.992 | locus YOR270C, strain vph1, active compounds read low 0.928 | locus YOR290C, strain snf2, active compounds read low 0.931 | locus YOR316C, strain cot1, active compounds read low 1.01 | locus YPL051W, strain arl3, active compounds read low 1 | locus YPL055C, strain LGE1, active compounds read low 1.01 | locus YPL078C, strain atp4, active compounds read low 0.986 | locus YPL106C, strain sse1, active compounds read low 0.974 | locus YPL240C, strain hsp82, active compounds read low 0.979 | locus YPL241C, strain CIN2, active compounds read low 0.995 | locus YPL256C, strain CLN2, active compounds read low 0.917 | locus YPR119W, strain clb2, active compounds read low 1.01 | locus YPR141C, strain kar3, active compounds read low 1.03 | locus YPR163C, strain tif3, active compounds read low 1.01 | locus YPR167C, strain met16, active compounds read low 1.01 | strain wtn01, active compounds read low 1.04
active: locus YDR392W, strain spt3, active compounds read low 0.479 | locus YER155C, strain BEM2 (second series), active compounds read low 0.708 | locus YHR079C, strain IRE1, active compounds read low 0.845 | locus YJL129C, strain trk1, active compounds read low 0.867 | locus YLR113W, strain HOG1, active compounds read low 0.557 | locus YLR320W, strain mms22, active compounds read low 0.859 | locus YMR205C, strain PFK2, active compounds read low 0.852 | locus YNL071W, strain lat1, active compounds read low 0.869 | locus YOR231W, strain MKK1, active compounds read low 0.777
